Data published in PubChem BioAssay (EPA / NIEHS).
Activity calls are given as the source filed them. The calls were made as follows: active = hit-call score of the fitted dose curve at least 0.9, where 1 is the maximum; inactive = score below 0.9.

Columns and labels:
[1] = read-out: Matrix Metallopeptidase 9 (MMP9), MMP9 (gene 4318); test: BSK_KF3CT_MMP9: BioMAP Diversity Plus: KF3CT Assay for Matrix Metallopeptidase 9 (MMP9) Biomarker Activity (AID 2283074); settings: primary human keratinocytes with fibroblasts; actives raise or lower the signal
Outline: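 Human keratinocyte and foreskin fibroblast co-culture exposed to chemicals for 24 h; MMP9 biomarker measured by ELISA, bidirectional fitting relative to DMSO; cytotoxicity tracked by SRB total protein staining in parallel cultures.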

[2] = read-out: urokinase plasminogen activator (uPA), PLAU (gene 5328); test: BSK_KF3CT_uPA: BioMAP Diversity Plus: KF3CT Assay for urokinase plasminogen activator (uPA) Biomarker Activity (AID 2283075); settings: primary human keratinocytes with fibroblasts; actives raise or lower the signal
Outline: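 Primary human keratinocyte/foreskin fibroblast co-culture exposed to chemical; uPA measured by ELISA at 24 h. Bidirectional fit versus DMSO, with parallel SRB total-protein staining for cytotoxicity.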

[3] = read-out: CD40, CD40 (gene 958); test: BSK_LPS_CD40: BioMAP Diversity Plus: LPS Assay for CD40 Biomarker Activity (AID 2283076); settings: primary human HUVEC with PBMC; actives raise or lower the signal
Outline: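 Using a multiplexed primary human co-culture (umbilical vein endothelium plus PBMC), CD40 was read by ELISA 24 h after dosing, with cytotoxicity tracked by sulforhodamine B staining of parallel cultures and activity fitted bidirectionally versus DMSO.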

[4] = read-out: E-selectin (Homo sapiens) (UniProt P16581); test: BSK_LPS_Eselectin: BioMAP Diversity Plus: LPS Assay for Eselectin Biomarker Activity (AID 2283077); settings: primary human HUVEC with PBMC; actives raise or lower the signal
Outline: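 Dose chemical onto LPS-driven HUVEC/PBMC co-culture; after 24 h, run ELISA for E-selectin; fit up- and down-going responses relative to DMSO control.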

[5] = read-out: Interleukin-8 (IL8), CXCL8 (gene 3576); test: BSK_LPS_IL8: BioMAP Diversity Plus: LPS Assay for Interleukin-8 (IL8) Biomarker Activity (AID 2283078); settings: primary human HUVEC with PBMC; actives raise or lower the signal
Outline: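 In this LPS system, chemical-treated human umbilical vein endothelium/PBMC co-cultures were harvested at 24 h for IL-8 ELISA.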

[6] = BSK_LPS_SRB: Viability Assessment in the BioMAP Diversity Plus: LPS Assay (AID 2283079); settings: primary human HUVEC with PBMC;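 also: total protein by sulforhodamine B absorbance as a cytotoxicity measure; measured one day after compound addition; fitted in both directions against DMSO so loss or gain of signal counts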
Outline: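 Cytotoxicity endpoint in human endothelial–PBMC co-culture: 24 h exposure, then SRB (0.1%) staining, 560 nm read.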

[7] = read-out: Interleukin-1 alpha (IL1a), IL1A (gene 3552); test: BSK_LPS_IL1a: BioMAP Diversity Plus: LPS Assay for Interleukin-1 alpha (IL1a) Biomarker Activity (AID 2283080); settings: primary human HUVEC with PBMC; actives raise or lower the signal
Outline: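 Primary human HUVEC and PBMC co-culture stimulated with LPS is dosed and harvested at 24 h. Both increases and decreases in ELISA-measured IL-1a are scored relative to DMSO.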

[8] = read-out: Monocyte Chemoattractant Protein-1 (MCP1), CCL2 (gene 6347); test: BSK_LPS_MCP1: BioMAP Diversity Plus: LPS Assay for Monocyte Chemoattractant Protein-1 (MCP1) Biomarker Activity (AID 2283081); settings: primary human HUVEC with PBMC; actives raise or lower the signal
Outline: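 Values derive from bidirectional fitting against DMSO of ELISA-measured MCP-1 in a human primary endothelial and mononuclear cell co-culture, 24 h after chemical addition under LPS activation.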

[9] = BSK_LPS_PGE2: BioMAP Diversity Plus: LPS Assay for Prostaglandin E2 (PGE2) Biomarker Activity (AID 2283082); settings: primary human HUVEC with PBMC; actives raise or lower the signal
Outline: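 HUVEC plus human PBMC co-culture stimulated with LPS; secreted PGE2 quantified by ELISA 24 h after chemical dosing. Activity fitted bidirectionally against DMSO baseline; parallel SRB staining (0.1% SRB after 10% TCA fixation, 560 nm) flags overt cytotoxicity.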

[10] = read-out: Macrophage colony-stimulating factor (MCSF), CSF1 (gene 1435); test: BSK_LPS_MCSF: BioMAP Diversity Plus: LPS Assay for Macrophage colony-stimulating factor (MCSF) Biomarker Activity (AID 2283083); settings: primary human HUVEC with PBMC; actives raise or lower the signal
Outline: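 Bidirectional fit versus DMSO of ELISA-measured M-CSF in co-cultured human umbilical vein endothelial cells and PBMC, sampled 24 h after dosing.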

[11] = read-out: Tissue Factor, F3 (gene 2152); test: BSK_LPS_TissueFactor: BioMAP Diversity Plus: LPS Assay for Tissue Factor Biomarker Activity (AID 2283084); settings: primary human HUVEC with PBMC; actives raise or lower the signal
Outline: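 Read-out: CD142 ELISA, 24 h. System: LPS-driven human endothelial/PBMC co-culture. Analysis: up- or down-signal fitted against DMSO.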

[12] = read-out: Tumor necrosis factor (Homo sapiens) (UniProt P01375); test: BSK_LPS_TNFa: BioMAP Diversity Plus: LPS Assay for Tumour Necrosis Factor alpha (TNFa) Biomarker Activity (AID 2283085); settings: primary human HUVEC with PBMC; actives raise or lower the signal
Outline: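 Human umbilical vein endothelial cells co-cultured with PBMC and stimulated with LPS. TNFa was measured by ELISA 24 h after chemical dosing, fitted bidirectionally relative to DMSO.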

[13] = read-out: Vascular cell adhesion molecule 1 (VCAM1), VCAM1 (gene 7412); test: BSK_LPS_VCAM1: BioMAP Diversity Plus: LPS Assay for Vascular cell adhesion molecule 1 (VCAM1) Biomarker Activity (AID 2283086); settings: primary human HUVEC with PBMC; actives raise or lower the signal
Outline: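 Human umbilical vein endothelial cells co-cultured with PBMC and stimulated with LPS; VCAM-1 measured by ELISA 24 h after dosing. Bidirectional curve fitting against DMSO baseline; cytotoxicity tracked in parallel by SRB total-protein staining.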

[14] = read-out: CD38, CD38 (gene 952); test: BSK_SAg_CD38: BioMAP Diversity Plus: SAg Assay for CD38 Biomarker Activity (AID 2283087); settings: primary human HUVEC with PBMC; actives raise or lower the signal
Outline: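 Human HUVEC plus PBMC co-culture stimulated with superantigen; CD38 measured by ELISA 24 h after chemical dosing. Fluorescence read-out, bidirectional fit against DMSO; cytotoxicity tracked in parallel by SRB and Alamar Blue.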

[15] = read-out: CD40, CD40 (gene 958); test: BSK_SAg_CD40: BioMAP Diversity Plus: SAg Assay for CD40 Biomarker Activity (AID 2283088); settings: primary human HUVEC with PBMC; actives raise or lower the signal
Outline: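 Endpoint derived by fitting increases or decreases versus DMSO controls. CD40 is detected by fluorescence ELISA in a human vascular co-culture of endothelium and PBMC at 24 h.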

[16] = read-out: CD69, CD69 (gene 969); test: BSK_SAg_CD69: BioMAP Diversity Plus: SAg Assay for CD69 Biomarker Activity (AID 2283089); settings: primary human HUVEC with PBMC; actives raise or lower the signal
Outline: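 Values derive from bidirectional fitting relative to DMSO vehicle. Cells: umbilical vein endothelium plus peripheral blood mononuclear cells, treated 24 h before fluorescent ELISA for CD69.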

[17] = read-out: Monocyte Chemoattractant Protein-1 (MCP1), CCL2 (gene 6347); test: BSK_SAg_MCP1: BioMAP Diversity Plus: SAg Assay for Monocyte Chemoattractant Protein-1 (MCP1) Biomarker Activity (AID 2283090); settings: primary human HUVEC with PBMC; actives raise or lower the signal
Outline: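 MCP-1 levels in the endothelial–PBMC SAg co-culture were quantified by ELISA at 24 h post-dosing; both increases and decreases versus DMSO scored. Cytotoxicity monitored by SRB total protein in parallel cultures.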

[18] = read-out: E-selectin (Homo sapiens) (UniProt P16581); test: BSK_SAg_Eselectin: BioMAP Diversity Plus: SAg Assay for Eselectin Biomarker Activity (AID 2283091); settings: primary human HUVEC with PBMC; actives raise or lower the signal
Outline: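 Endpoint values derive from bidirectional fitting relative to DMSO, using ELISA-measured E-selectin in a human vascular co-culture (umbilical vein endothelium plus PBMC) sampled 24 h after dosing.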

[19] = read-out: C-C motif chemokine 2 (Homo sapiens) (UniProt P13500); test: BSK_KF3CT_MCP1: BioMAP Diversity Plus: KF3CT Assay for Monocyte Chemoattractant Protein 1 (MCP1/CCL2) Biomarker Activity (AID 2283073); settings: primary human keratinocytes with fibroblasts; actives raise or lower the signal
Outline: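 Biomarker MCP-1 is measured by ELISA in primary human keratinocytes co-cultured with foreskin fibroblasts, 24 h after chemical treatment; DMSO serves as the negative control and activity baseline.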

[20] = read-out: Monokine induced gamma interferon (MIG), CXCL9 (gene 4283); test: BSK_SAg_MIG: BioMAP Diversity Plus: SAg Assay for Monokine induced gamma interferon (MIG) Biomarker Activity (AID 2283092); settings: primary human HUVEC with PBMC; actives raise or lower the signal
Outline: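 Values reflect bidirectional fitting of ELISA-measured MIG against DMSO vehicle, taken 24 h after dosing of a co-culture of human umbilical vein endothelial cells and peripheral blood mononuclear cells.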

Measured: outcome

E-selectin (Homo sapiens), sequence (P16581 whole entry, looked up): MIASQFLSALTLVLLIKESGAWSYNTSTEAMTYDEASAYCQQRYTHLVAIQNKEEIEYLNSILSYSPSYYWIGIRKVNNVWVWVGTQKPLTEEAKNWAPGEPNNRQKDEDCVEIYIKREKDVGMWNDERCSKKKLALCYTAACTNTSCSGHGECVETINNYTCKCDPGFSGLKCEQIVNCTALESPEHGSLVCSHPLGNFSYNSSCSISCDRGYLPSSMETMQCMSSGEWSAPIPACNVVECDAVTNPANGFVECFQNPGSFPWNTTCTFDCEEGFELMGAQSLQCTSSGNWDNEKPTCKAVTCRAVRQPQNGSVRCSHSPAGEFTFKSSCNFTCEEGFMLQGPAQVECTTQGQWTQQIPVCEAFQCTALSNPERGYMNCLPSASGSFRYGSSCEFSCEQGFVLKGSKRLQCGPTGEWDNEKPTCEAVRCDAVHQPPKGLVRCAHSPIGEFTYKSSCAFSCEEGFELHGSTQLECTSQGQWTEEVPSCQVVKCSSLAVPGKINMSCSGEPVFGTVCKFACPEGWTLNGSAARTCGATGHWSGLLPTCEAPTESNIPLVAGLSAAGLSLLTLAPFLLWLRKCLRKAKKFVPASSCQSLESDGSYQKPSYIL
Tumor necrosis factor (Homo sapiens), sequence (P01375 whole entry, looked up): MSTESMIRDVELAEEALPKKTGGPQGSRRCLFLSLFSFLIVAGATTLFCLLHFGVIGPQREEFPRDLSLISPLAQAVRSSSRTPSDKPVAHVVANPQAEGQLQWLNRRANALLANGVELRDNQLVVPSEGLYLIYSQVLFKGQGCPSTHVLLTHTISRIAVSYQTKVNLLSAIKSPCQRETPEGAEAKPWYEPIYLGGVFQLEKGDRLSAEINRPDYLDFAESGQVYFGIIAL

CC(O)CC(C)(C)O (stereo not drawn)
not listed: [19] | [20]
inactive: all other assays above

CCCCCCCCCC(=O)O
inactive: all assays above
